Compounds with a hit are over-represented: about 1.3% of the library has one in this group of screens.
RN4220 kill: growth inhibition of S. aureus RN4220, primary screen, OD600 | 16 h | inhibition, % (test concentration not listed) | actives 0.33% (n = 330,000) | AID 1259311, 2017; in the data active means inhibition above about 85%;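 further: plate controls were untreated cells for no effect and reference antibiotic for full effect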
Mtb hypoxia inh: PubChem AID 1159583. actives 0.1% (n = 300,000). M. tuberculosis hypoxia-regulated fluorescent reporter, fluorescence. fluorescence inhibition, % (test concentration not listed); in the data active means fluorescence inhibition mostly above about 23%, no sharp cut-off; inactive means mostly below about 17%
Sa ugtP lethal: growth inhibition of ugtP-null S. aureus, primary screen, RN4220 ugtP deletion, OD600; 16 h; growth inhibition, % (concentration not given with the values); actives 0.54% (n = 330,000); in the data active means growth inhibition above about 68%;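 further: plate controls were untreated wells for no effect and antibiotic for full effect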
TcdB GH inh: TcdB glycohydrolase inhibitors, primary screen, biochemical, single point, plate reader | Toxin B (Clostridioides difficile), P18177 | TcdB glycohydrolase enzymatic assay | inhibition, % at 9.99 µM | actives 0.24% (n = 350,000); in the data active means inhibition above about 10%
PfHsp40 rescue: rescue of yeast from PfHsp40 toxicity, primary screen, S. cerevisiae, ATP luminescence; S. cerevisiae expressing PfHsp40, growth rescue; growth rescue, % at 12.5 µM; actives 0.68% (n = 340,000); AID 504582, 2011; in the data active means growth rescue above about 28%, passing the limit was not always enough;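 further: yeast W303a lacking pdr1 and pdr3 grown in galactose medium; growth measured after three days at 30 °C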
MazEF act: activators of E. coli MazEF toxin-antitoxin RNase, primary screen, biochemical, fluorescence, uHTS; FAM/BHQ RNA-DNA oligo cleavage fluorescence, 5 h; actives 0.32% (n = 350,000); AID 504720, 2011; Endoribonuclease toxin MazF (Escherichia coli (strain K12)), P0AE70; activation, % at 20 µM; in the data active means activation above about 50%
* marks the source's active call; other numbers are inactive results; nt = not tested or not shown.

SMILES | RN4220 kill | Mtb hypoxia inh | Sa ugtP lethal | TcdB GH inh | PfHsp40 rescue | MazEF act
COCCCn1c(=C(C#N)C(=O)NCCOC)sc(=Cc2ccccc2OC(F)F)c1=O | 2 | -3 | 5 | nt | nt | nt
CN1c2ccc(-c3ccccc3)cc2[C@H]2[C@H](CCN2C(=O)CN2CCOCC2)[C@H]1CO | nt | nt | nt | 14* | nt | nt
CC(Sc1nccn1C)C(=O)c1c(N)n(C)c(=O)n(C)c1=O (configuration not stated) | 2 | 11 | 0 | 24* | 0 | -4
CCn1c(=O)c(C(=O)NCc2ccccc2Cl)c(O)c2ccccc21 | 1 | -4 | 28 | -2 | 3 | -3
CC(C)(C)c1ccc(O)c(C=NO)c1 | 11 | 21 | -10 | nt | nt | nt
COc1cc(/C=N/NC(=O)CSc2ccccn2)ccc1O | nt | nt | nt | 11* | 1 | 2
CCCC1CCC(=NNS(=O)(=O)c2ccc(C)c([N+](=O)[O-])c2)CC1 (configuration not stated) | 6 | -5 | 3 | 0 | 0 | 47
COc1ccc(N(C(=O)c2ccncc2)S(=O)(=O)c2ccc(F)cc2)cc1 | nt | nt | nt | 1 | 436* | nt
CC(=NNC(=S)N1CC2CCC(CC2)C1)c1cnccn1 | nt | nt | nt | 0 | -1 | 6
COc1ccccc1OCC(=O)Nc1ccc(-c2nnc(-c3ccco3)o2)cc1 | -2 | -5 | 2 | 12* | 0 | 4
COc1ccccc1-c1nnc(NC(=O)c2ccc(S(=O)(=O)N(C)Cc3ccccc3)cc2)o1 | 110* | nt | 99* | nt | nt | -5
O=C(c1ccccc1)c1c2c(cc3sc4ccccc4[n+]13)-c1cccc3cccc-2c13 | 100* | 24 | 100* | nt | 119* | -8
Cc1noc(C)c1S(=O)(=O)N(C)C[C@H]1Oc2ccc(NS(=O)(=O)c3ccc(Cl)cc3)cc2CC(=O)N([C@@H](C)CO)C[C@H]1C | nt | nt | nt | 4 | nt | nt
CCS(=O)(=O)N1CCC(C(=O)NC2CCCCC2)CC1 | 3 | 11 | 13 | 0 | 0 | 12
O=C(NCc1cccc(Cl)c1)c1ccc(-c2csnn2)cc1 | -1 | 6 | 0 | -1 | 0 | 1
FC(F)(F)c1cccc(N2CCNCC2)c1 | 2 | -2 | -2 | nt | nt | nt
CCOc1ccc(S(=O)(=O)NCCC(=O)NCc2ccccn2)cc1 | 3 | 0 | 3 | 11* | -1 | 6
CNC(=O)C[C@H]1CC[C@H]2[C@H](COc3ccc(NC(=O)c4cccc(OC)c4)cc3C(=O)N2C)O1 | nt | nt | nt | -5 | nt | nt
CN(C)c1nc(SCc2ccc(Cl)cc2)nc2c1CCCC2 | -3 | 19 | -15 | nt | 220* | -3
CN1C(=O)C(c2nnc(Nc3cccc4ccccc34)s2)C2CC1(C)Oc1ccccc12 (configuration not stated) | 0 | 2 | -22 | 11* | -1 | 7
CC(C)OC(=O)c1cccc(C(=O)O)n1 | 3 | 1 | 6 | 12* | 4 | 2
Cc1ccccc1C=NNc1ccnc2cc(Cl)ccc12 | 98* | 16 | 99* | nt | nt | nt
COc1ccc(/C=C/C(=O)c2c(O)n(CCC3=CCCCC3)c(=O)[nH]c2=O)cc1 | 89* | 1 | 92* | 1 | -2 | -6
Cc1nc2c(ccc3nc(NC(=O)c4ccc5c(c4)OCCO5)sc32)s1 | 8 | 4 | -18 | nt | 0 | 73*
O=C(Nc1ccc(C(F)(F)F)cc1)N[C@H]1CC[C@H](CC(=O)N2CCCCC2)O[C@H]1CO | nt | nt | nt | 0 | nt | nt
Cn1nc(Cc2cccc3ccccc23)c(C#N)c1N | 6 | 6 | 7 | 0 | 1 | -4
Cc1nc2c(F)c(F)c(C(F)(F)F)c(F)c2[nH]1 | 0 | nt | 2 | nt | 88* | 4

Screening results from PubChem.
